# Measurements taken from the supplement of paper PMC12494721.
# Structures can show the parent of a compound that is named as a salt.
# Legend:
# Conditions in all cases: incubation time: 27 h, anaerobic, 37 °C;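 for the amine columns active = adjusted P below 0.05 in both replicates with a change the same way and a mean fold change under 0.8 or over 1.25; inactive = the rest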
# [1] = test system: Clostridium sporogenes DSM 1664; assay: growth (OD595) fold change vs plate DMSO controls (fold change (ratio)); higher = more growth
# Method in brief: (§1)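 Shaken 96-well cultures in mGAM, grown anaerobically for 27 h at 37 °C, were read at 595 nm. OD came from blank-subtracted readings, corrected for background with 20 µM compound solutions in water and scaled by a calibration factor of 5. Growth is the fold change versus the plate's median DMSO control. Values average 2 biological replicates, and any fold change above 1.5 is NA.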
# Escherichia coli IAI1 [2] = assay: as above
# Method in brief: as §1
# [3] = test system: Klebsiella aerogenes DSM 30053; assay: as above
# Method in brief: as §1
# [4] = test system: Ruminococcus gnavus DSM 108212; assay: as above
# Method in brief: as §1
# [5] = test system: Klebsiella aerogenes DSM 30053; assay: fold change of Histamine concentration vs plate DMSO controls (fold change (ratio)); higher = more amine produced, active = hit call of the paper (significant change in both replicates, either direction)
# Method in brief: (§2)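 Amine values are fold changes relative to DMSO-only wells on the same plate. They derive from 27 h, 37 °C anaerobic mGAM cultures of four gut bacterial strains in 80 µL wells, dosed at 20 µM final, or 50 µM final for sweeteners. Extraction of the whole culture, LC–triple-quadrupole MS in dynamic MRM mode, external calibration curves and within-batch drift correction were used, with 2 biological replicates averaged.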
# [6] = test system: Clostridium sporogenes DSM 1664; assay: fold change of Tryptamine concentration vs plate DMSO controls (fold change (ratio)); higher = more amine produced, active = hit call of the paper (significant change in both replicates, either direction)
# Method in brief: as §2
# [7] = test system: Ruminococcus gnavus DSM 108212; assay: as above
# Method in brief: as §2
# Escherichia coli IAI1 [8] = assay: fold change of Putrescine concentration vs plate DMSO controls (fold change (ratio)); higher = more amine produced, active = hit call of the paper (significant change in both replicates, either direction)
# Method in brief: as §2
# [9] = test system: Klebsiella aerogenes DSM 30053; assay: as above
# Method in brief: as §2
# Escherichia coli IAI1 [10] = assay: fold change of Cadaverine concentration vs plate DMSO controls (fold change (ratio)); higher = more amine produced, active = hit call of the paper (significant change in both replicates, either direction)
# Method in brief: as §2
# [11] = test system: Klebsiella aerogenes DSM 30053; assay: as above
# Method in brief: as §2
# [12] = test system: Ruminococcus gnavus DSM 108212; assay: fold change of 2-Phenylethylamine concentration vs plate DMSO controls (fold change (ratio)); higher = more amine produced, active = hit call of the paper (significant change in both replicates, either direction)
# Method in brief: as §2
Structure (SMILES),growth [1],growth (Escherichia coli IAI1 [2]),growth [3],growth [4],fold change of Histamine concentration [5],fold change of Tryptamine concentration [6],fold change of Tryptamine concentration [7],fold change of Putrescine concentration (Escherichia coli IAI1 [8]),fold change of Putrescine concentration [9],fold change of Cadaverine concentration (Escherichia coli IAI1 [10]),fold change of Cadaverine concentration [11],fold change of 2-Phenylethylamine concentration [12]
C[C@H]1[C@H](OC(=O)CCC(=O)O)O[C@@H]2O[C@@]3(C)CC[C@H]4[C@H](C)CC[C@@H]1[C@@]24OO3 [Artesunate] (20 µM),1.08,1.01,1.03,0.931,1.04 (inactive),1.05 (inactive),0.879 (inactive),0.992 (inactive),1.01 (inactive),0.99 (inactive),0.982 (inactive),0.834 (inactive)
CC(C)(CO)[C@@H](O)C(=O)NCCCC(=O)O [Hopantenate calcium] (20 µM),1.07,0.997,0.983,1.05,1.03 (inactive),1.02 (inactive),1.04 (inactive),1.01 (inactive),0.995 (inactive),1.03 (inactive),0.988 (inactive),1.03 (inactive)
"CC(C)(S)C(N)C(=O)O (racemic) [D,L-Penicillamine] (20 µM)",1.05,1.08,1.02,0.873,0.909 (inactive),0.993 (inactive),0.968 (inactive),0.99 (inactive),0.954 (inactive),1 (inactive),0.974 (inactive),0.956 (inactive)
Cc1cn([C@H]2C[C@H](N=[N+]=[N-])[C@@H](CO)O2)c(=O)[nH]c1=O [Zidovudine] (20 µM),0.921,0.825,0.946,1.45,1.12 (inactive),1.04 (inactive),1.02 (inactive),0.549 (inactive),1.07 (inactive),1.79 (inactive),0.981 (inactive),1.11 (inactive)
COc1ccc(OC)c(C(O)CNC(=O)CN)c1 (stereo not given) [Midodrine hydrochloride] (20 µM),1.08,1.03,1.09,0.949,1.05 (inactive),1.03 (inactive),1 (inactive),1.01 (inactive),1 (inactive),0.995 (inactive),0.995 (inactive),1 (inactive)
